A number with no mark means an inactive call. Results filed as inconclusive are left out. Where a call stands in place of a potency, no number is given. The source made the active and inactive calls. Unless noted, calls come from the whole dose curve; as a rule, active = well fitted curve in the direction sought with a large enough effect in the repeat runs; inconclusive = weak or mixed curves; inactive = no such curve, though single readings can be large; an effect the other way counts as inactive or inconclusive.
Tests used:
[1] = A CellTox Green Cytotoxicity Assay to monitor cytotoxicity in HepG2 cells - 8 hour (AID 1224890); note: nearly all actives have a fitted effect of over 45% in size
Procedure, shortened: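 First, HepG2 cells (600/well) mixed with reagent were plated; second, after 5 h at 37 C they received compounds via pintool; third, fluorescence was measured at 0 h through 40 h at 8 h intervals.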

[2] = qHTS assay to identify small molecule antagonists of the estrogen receptor alpha (ER-alpha) signaling pathway using the BG1 cell line in the presence of 0.1 nM 17-beta-estradiol - cell viability counter screen (AID 1259241); note: nearly all actives have a fitted effect of over 40% in size
Procedure, shortened: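 VM7Luc4E2 cells (endogenous full-length ER-alpha, 4xERE-luciferase), cultured 5 days in charcoal-stripped serum, exposed to compounds with 0.1 nM 17beta-estradiol (final) for 22 hr at 37C. Viability read in same wells as live-cell protease fluorescence after 30 min.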

[3] = qHTS assay to identify small molecule antagonists of the androgen receptor (AR) signaling pathway using the MDA cell line in the presence of 0.5 nM R1881 - cell viability counter screen (AID 1259242); note: nearly all actives have a fitted effect of over 45% in size
Procedure, shortened: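 qHTS format. MDA-kb2 (MMTV-luc, AR/GR responsive) + cpd + 0.5 nM R1881 final, 16 hr 37C/0% CO2 → CellTiter-Fluor 30 min → fluorescence intensity.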

[4] = target: Androgen receptor (Homo sapiens) (UniProt P10275); experiment: qHTS assay to identify small molecule antagonists of the androgen receptor (AR) signaling pathway using the MDA cell line in the presence of 0.5 nM R1881 (AID 1259243); note: nearly all actives have a fitted effect of over 50% in size; note: potency is the fitted concentration of half-maximal effect
Procedure, shortened: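 Antagonist mode quantitative HTS in MDA-kb2 MMTV-luciferase cells, agonist R1881 at 0.5 nM final, 16 hr exposure at 37C and 0% CO2, luminescent detection.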

[5] = target: Estrogen receptor (Homo sapiens) (UniProt P03372); experiment: qHTS assay to identify small molecule antagonists of the estrogen receptor alpha (ER-alpha) signaling pathway using the BG1 cell line in the presence of 0.1 nM 17-beta-estradiol (AID 1259244); note: nearly all actives have a fitted effect of over 50% in size
Procedure, shortened: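 Reporter is a stably transfected luciferase under four estrogen responsive elements in VM7Luc4E2 cells expressing native full-length ER-alpha; inhibition of 0.1 nM (final) 17beta-estradiol-driven signal over 22 h is read by luminescence.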

[6] = qHTS assay to identify small molecule HDAC inhibitors (AID 1259364); note: potency is the fitted concentration of half-maximal effect;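 note: wild-type HCT-116 cells with endogenous class I/II HDAC activity; nearly all actives have a fitted effect of over 45% in size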
Procedure, shortened: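 Quantitative high-throughput format: overnight-seeded HCT-116 cells got compounds for 2 hr at 37C; HDAC-Glo I/II reagent added, 30 min RT, luminescence measured.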

[7] = qHTS assay to identify small molecule HDAC inhibitors - cell viability counter screen (AID 1259365); note: series mostly up to about 92 µM; nearly all actives have a fitted effect of over 50% in size
Procedure, shortened: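 Wild-type HCT-116 cells, 1,500/well, cultured overnight, then compound-treated 2 h at 37 C. Viability measured as ATP luminescence with CellTiter-Glo after 30 min at room temperature.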

[8] = qHTS assay to identify small molecule antagonists of the sonic hedgehog signaling (Shh) pathway - cell viability counter screen (AID 1259367); note: nearly all actives have a fitted effect of over 55% in size
Procedure, shortened: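 CellTiter-Fluor signal in conditioned medium-stimulated 3T3 Gli1-Luc cells, 23 hr compound exposure, 37C.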

[9] = qHTS assay to identify small molecule agonists of the sonic hedgehog signaling (Shh) pathway (AID 1259368; calls by dose curve;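 note: NIH/3T3-derived 3T3Gli1-Luc cells carrying a stable Gli1-driven firefly luciferase reporter; series mostly up to about 92 µM; nearly all actives have a fitted effect of over 15% in size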)
Procedure, shortened: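 Quantitative high-throughput format using a Gli1-driven firefly luciferase reporter line derived from NIH/3T3 cells. After a 24 hr compound treatment at 37 C and 5% CO2, luminescence reported Gli1 response element activity.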

[10] = qHTS assay to identify small molecule antagonists of the sonic hedgehog signaling (Shh) pathway (AID 1259369; calls by dose curve; note: nearly all actives have a fitted effect of over 45% in size)
Procedure, shortened: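 Stable Gli1-Luc reporter NIH/3T3 clone; quantitative HTS in stimulated mode with conditioned medium. Luminescence measured after 24hr compound treatment at 37 C.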

[11] = target: Estrogen receptor beta (Homo sapiens) (UniProt Q92731); experiment: qHTS assay to identify small molecule agonists of the estrogen receptor beta (ER-beta) signaling pathway (AID 1259377; active = well fitted activation curve with a large enough effect in the signal ratio in the repeat runs, not every such curve was filed as active; the % refers to the signal ratio)
Procedure, shortened: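 ER-beta-UAS-bla HEK293T cells in medium with 2% charcoal-stripped FBS were exposed to compounds for 16 h at 37C. Beta-lactamase reporter activity was read as fluorescence after 2 h with LiveBLAzer B/G FRET substrate at room temperature.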

[12] = qHTS assay to identify small molecule agonists of the androgen receptor (AR) signaling pathway in the presence of an antagonist - cell viability counter screen (AID 1259379);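 note: MDA-kb2 human breast cancer cells carrying an MMTV luciferase reporter; series mostly up to about 92 µM; nearly all actives have a fitted effect of over 25% in size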
Procedure, shortened: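 Nilutamide-containing (3.0uM final) MDA-kb2 cultures, 3,000 cells/well, were treated with compounds across 15 concentrations. After 16 hr at 37C with no CO2, cell viability was determined by CellTiter-Fluor fluorescence in the luciferase assay wells.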

[13] = qHTS assay to identify small molecule agonists of the estrogen receptor beta (ER-beta) signaling pathway - cell viability counter screen (AID 1259380); note: nearly all actives have a fitted effect of over 30% in size
Procedure, shortened: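 Steps: plate ER-beta-UAS-bla HEK293T cells, rest 6 hr; add compounds in DMSO; incubate 16 hr at 37C, 5% CO2; add FRET substrate 2 hr; add CellTiter-Glo, wait 30 min at room temperature; read luminescence.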

[14] = target: Androgen receptor (Homo sapiens) (UniProt P10275); experiment: qHTS assay to identify small molecule agonists of the androgen receptor (AR) signaling pathway in the presence of an antagonist (AID 1259381; calls by dose curve; note: nearly all actives have a fitted effect of over 15% in size; note: potency is the fitted concentration of half-maximal effect)
Procedure, shortened: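 Reporter-gene luminescence from MDA-kb2 cells exposed 16hr at 37C (0% CO2) to 15-point compound titrations with 3.0uM final nilutamide as AR antagonist.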

[15] = qHTS assay to identify small molecule antagonists of the estrogen receptor beta (ER-beta) signaling pathway - cell viability counter screen (AID 1259382);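 note: HEK293T cells carrying ER-beta-UAS-bla reporter stimulated with estradiol; series mostly up to about 92 µM; nearly all actives have a fitted effect of over 55% in size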
Procedure, shortened: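 Viability is scored by CellTiter-Glo luminescence (30 min, room temperature) in ER-beta-UAS-bla HEK293T wells already read for reporter fluorescence. Compound exposure lasts 16 hr at 37C alongside 1nM 17-beta-estradiol in charcoal-stripped serum medium.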

[16] = target: Estrogen receptor (Homo sapiens) (UniProt P03372); experiment: qHTS assay to identify small molecule agonists of the estrogen receptor alpha (ER-alpha) signaling pathway in the presence of an antagonist (AID 1259383; calls by dose curve; note: top concentration of the series differs between compounds; nearly all actives have a fitted effect of over 15% in size)
Procedure, shortened: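 Readout was ERE-driven luciferase luminescence in VM7Luc4E2 cells, which express full-length ER-alpha endogenously. Compounds were tested at 15 concentrations for 22hr alongside 10.0nM ICI-182,780 (final concentration).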

[17] = qHTS assay to identify small molecule phospholipidosis (PLD) inducers (AID 1259344; active = well fitted curve in the direction sought with a large enough effect; an effect the other way counts as inactive or inconclusive)
Procedure, shortened: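 Accumulated phospholipid, stained red by LipidTOX during 24 h compound treatment of HepG2 cells at 37 C, is quantified from images as pit number and intensity, normalised per cell using Hoechst-stained nuclei.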

[18] = qHTS assay to identify small molecule agonists of the sonic hedgehog signaling (Shh) pathway - cell viability counter screen (AID 1259366); note: nearly all actives have a fitted effect of over 50% in size
Procedure, shortened: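 NIH/3T3-derived Gli1-Luc reporter cells, 2,000 per well, received compound after 4 h and were treated about 23 h at 37C. Viability measured in the same wells by CellTiter-Fluor fluorescence after 1 h.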

[19] = target: Estrogen receptor beta (Homo sapiens) (UniProt Q92731); experiment: qHTS assay to identify small molecule antagonists of the estrogen receptor beta (ER-beta) signaling pathway (AID 1259378; active = well fitted inhibition curve with a large enough effect in the signal ratio in the repeat runs, not every such curve was filed as active; the % refers to the signal ratio)
Procedure, shortened: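 Antagonist mode: compounds added to beta-lactamase reporter HEK293T ER-beta-UAS cells stimulated with E2 (1nM final), 16 hr at 37C. LiveBLAzer B/G FRET substrate, 2 hours room temperature, fluorescence read-out.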

[20] = qHTS assay to identify small molecule agonists or antagonists of the thyroid stimulating hormone receptor (TSHR) signaling pathway - wild type cell line counter screen (AID 1259384; calls by dose curve)
Procedure, shortened: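 Counter screen in untransfected Hek293: compounds (15-point titration, triplicate) plus phosphodiesterase inhibitor Ro20-1724 added after 18 h plating; 30 min RT. Intracellular cAMP via competitive d2/cryptate immunoassay, 1 h incubation.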

Estrogen receptor beta (Homo sapiens), sequence (Q92731 whole entry, looked up): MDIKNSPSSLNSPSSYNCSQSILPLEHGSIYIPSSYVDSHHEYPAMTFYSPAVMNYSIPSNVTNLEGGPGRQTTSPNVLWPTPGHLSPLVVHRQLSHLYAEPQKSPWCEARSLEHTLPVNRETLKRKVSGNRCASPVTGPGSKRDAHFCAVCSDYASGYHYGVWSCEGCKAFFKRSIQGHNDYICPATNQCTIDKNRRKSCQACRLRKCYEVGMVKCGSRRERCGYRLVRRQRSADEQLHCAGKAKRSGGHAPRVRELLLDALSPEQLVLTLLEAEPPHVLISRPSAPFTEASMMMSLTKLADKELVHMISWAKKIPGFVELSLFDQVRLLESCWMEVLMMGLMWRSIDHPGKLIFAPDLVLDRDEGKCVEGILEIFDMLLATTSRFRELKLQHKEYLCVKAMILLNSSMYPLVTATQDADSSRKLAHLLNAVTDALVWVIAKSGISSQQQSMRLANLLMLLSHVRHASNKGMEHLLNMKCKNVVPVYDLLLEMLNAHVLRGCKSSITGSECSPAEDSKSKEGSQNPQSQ
Androgen receptor (Homo sapiens), sequence (P10275 whole entry, looked up): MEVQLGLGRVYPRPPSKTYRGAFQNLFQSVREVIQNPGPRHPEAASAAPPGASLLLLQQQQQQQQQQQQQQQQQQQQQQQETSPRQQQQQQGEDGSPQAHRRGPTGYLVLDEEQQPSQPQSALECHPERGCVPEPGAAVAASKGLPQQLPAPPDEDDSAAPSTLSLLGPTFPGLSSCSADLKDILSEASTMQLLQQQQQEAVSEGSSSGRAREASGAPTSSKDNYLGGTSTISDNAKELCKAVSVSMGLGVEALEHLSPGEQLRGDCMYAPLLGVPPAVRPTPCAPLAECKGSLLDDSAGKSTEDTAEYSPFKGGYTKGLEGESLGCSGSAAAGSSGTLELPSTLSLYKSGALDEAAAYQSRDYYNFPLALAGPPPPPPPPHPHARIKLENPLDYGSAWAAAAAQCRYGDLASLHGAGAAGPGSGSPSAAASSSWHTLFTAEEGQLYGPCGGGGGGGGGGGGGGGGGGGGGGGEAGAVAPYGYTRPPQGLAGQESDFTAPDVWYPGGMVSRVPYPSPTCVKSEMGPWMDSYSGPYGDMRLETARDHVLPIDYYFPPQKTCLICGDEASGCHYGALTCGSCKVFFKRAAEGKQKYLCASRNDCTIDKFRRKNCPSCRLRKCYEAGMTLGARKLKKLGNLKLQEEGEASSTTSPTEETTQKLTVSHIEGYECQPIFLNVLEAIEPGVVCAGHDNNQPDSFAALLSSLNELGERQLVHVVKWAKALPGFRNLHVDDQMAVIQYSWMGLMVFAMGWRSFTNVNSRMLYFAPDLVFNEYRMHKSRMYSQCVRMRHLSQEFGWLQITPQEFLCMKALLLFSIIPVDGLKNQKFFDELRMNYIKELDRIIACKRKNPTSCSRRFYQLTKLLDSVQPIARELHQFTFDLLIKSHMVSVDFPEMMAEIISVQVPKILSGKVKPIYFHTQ
Estrogen receptor (Homo sapiens), sequence (P03372 whole entry, looked up): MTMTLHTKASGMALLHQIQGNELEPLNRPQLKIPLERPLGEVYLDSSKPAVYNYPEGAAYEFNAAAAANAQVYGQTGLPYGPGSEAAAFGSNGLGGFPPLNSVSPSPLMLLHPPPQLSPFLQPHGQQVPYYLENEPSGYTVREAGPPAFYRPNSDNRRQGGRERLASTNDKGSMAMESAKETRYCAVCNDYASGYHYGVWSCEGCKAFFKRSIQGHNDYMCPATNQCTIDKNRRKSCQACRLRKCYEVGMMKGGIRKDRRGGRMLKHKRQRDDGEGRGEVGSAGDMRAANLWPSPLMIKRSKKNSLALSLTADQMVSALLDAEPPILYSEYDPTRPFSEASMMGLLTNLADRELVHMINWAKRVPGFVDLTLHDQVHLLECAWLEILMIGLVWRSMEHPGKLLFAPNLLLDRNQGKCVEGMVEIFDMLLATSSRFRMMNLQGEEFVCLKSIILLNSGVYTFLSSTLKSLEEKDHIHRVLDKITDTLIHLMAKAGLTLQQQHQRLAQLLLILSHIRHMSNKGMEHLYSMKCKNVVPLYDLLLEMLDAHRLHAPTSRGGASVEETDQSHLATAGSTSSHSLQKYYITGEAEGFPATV

SMILES	Potency [1]	outcome [2]	outcome [3]	Potency [4]	outcome [5]	Potency [6]	outcome [7]	outcome [8]	Potency [9]	Potency [10]	outcome [11]	Potency [12]	Potency [13]	Potency [14]	Potency [15]	Potency [16]	Potency [17]	Potency [18]	Potency [19]	outcome [20]
O=C1CC2(CCCC2)CC(=O)N1	inactive	inactive	inactive	inactive	inactive	inactive	inactive	inactive	inactive	inactive	inactive	inactive	inactive	inactive	inactive	inactive				
Nc1[nH]c(=O)ncc1F	inactive	inactive	inactive		inactive	inactive	inactive	inactive	inactive	inactive	inactive	inactive			inactive	inactive	inactive	inactive		
O=C(CCOCCOCCOCCOCCC(=O)Nc1c(I)cc(I)c(C(=O)O)c1I)Nc1c(I)cc(I)c(C(=O)O)c1I	inactive	inactive	inactive	inactive	inactive	inactive	inactive	inactive	inactive	inactive	inactive	inactive	inactive	inactive	inactive	inactive		inactive	inactive	inactive
C=CCn1c(=O)n([C@@H]2O[C@H](CO)[C@@H](O)[C@H]2O)c2nc(N)[nH]c(=O)c21	inactive	inactive	inactive	inactive	inactive	inactive	inactive	inactive	inactive	inactive	inactive	inactive	inactive	inactive	inactive	inactive	inactive	inactive		inactive
CC1(C)OC(=O)Nc2ccc(Br)cc21	inactive	inactive	inactive	9.44 µM (active)	inactive	inactive	inactive	inactive	inactive	inactive		inactive	inactive	inactive	inactive	inactive		inactive		inactive
NC(N)=NS(=O)(=O)c1ccc(N)cc1	inactive	inactive	inactive	inactive	inactive	inactive	inactive	inactive	inactive	inactive	inactive	inactive	inactive	inactive	inactive	inactive	inactive	inactive	inactive	inactive
CCCCCC[C@@H](CCC)C(=O)O	inactive	inactive	inactive		inactive	inactive	inactive	inactive	inactive	inactive	inactive	inactive			inactive		inactive	inactive		inactive
Cc1nc(-c2ccc(OCC(C)C)c(C#N)c2)sc1C(=O)O	inactive	inactive	inactive	inactive	inactive	335 nM (active)	inactive	inactive		inactive		inactive		inactive	inactive	inactive	inactive	inactive		inactive
CC(C)[N+](C)(C)CC(O)COc1cccc2ccccc12 (stereo not given)	inactive	inactive	inactive		inactive	inactive	inactive	inactive	inactive	inactive	inactive	inactive	inactive		inactive	inactive	inactive	inactive	inactive	
CCCCCCOC(=O)CC(CC(=O)OCCCCCC)(OC(=O)CCC)C(=O)OCCCCCC	inactive	inactive	inactive	inactive	inactive	inactive	inactive	inactive	inactive	inactive	inactive	inactive	inactive	inactive	inactive	inactive		inactive		inactive
CCCCNc1ccccc1	inactive	inactive	inactive	inactive	inactive	inactive	inactive	inactive	inactive	inactive		inactive	inactive	inactive	inactive	inactive		inactive		inactive
Cc1ncc(CSSCc2cnc(C)c(O)c2CO)c(CO)c1O	inactive	inactive	inactive	inactive	inactive		inactive	inactive	inactive			inactive	inactive	inactive	inactive	inactive	inactive	inactive		inactive
CN(C)CCn1nnnc1SCC1=C(C(=O)O)N2C(=O)[C@@H](NC(=O)Cc3csc(N)n3)[C@H]2SC1	inactive	inactive	inactive	inactive			inactive	inactive	inactive			inactive	inactive	inactive	inactive		inactive	inactive		inactive
CCCC(=O)O[C@]1(C(=O)CCl)[C@@H](C)C[C@H]2[C@@H]3CCC4=CC(=O)C=C[C@]4(C)[C@@]3(F)C(=O)C[C@@]21C	inactive	inactive	inactive	inactive	inactive	inactive	inactive	inactive	inactive			inactive	inactive	4.7 nM (active)	inactive	inactive	inactive			inactive

From PubChem BioAssay (Tox21)
